# Sampled rows, rich in hits. Any-hit rate of the full collection: about 7.2%.
# Sm TGR block – blocks Schistosoma mansoni thioredoxin glutathione reductase | 3% of 360,000 active | AID 485364 | Q962Y6 | Potency, µM (highest dose often 114 µM), usual class: inhibitors | purified TGR, DTNB reduction, TNB absorbance 405 nm; further: nearly all actives have a fitted effect of over 60% in size
#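 Kinetic colorimetric format: TGR-catalysed, NADPH-driven DTNB reduction monitored via TNB absorbance. Enzyme dispensed at 20 nM; compound exposure 15 min at room temperature before reaction start.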
# RE007 growth inh – less growth of the S. pombe RE007 Vpr strain | Potency, µM (doses to about 92.2 µM), actives largely listed as inhibitors | 0.21% of 360,000 active | S. pombe RE007 Vpr strain, BacTiter-Glo ATP luminescence, 24 h; active means well fitted falling curve with a large enough effect; inconclusive means small, poorly fitted or top-dose-only effect; inactive means no such curve, though single readings can be large or run the other way; further: nearly all actives have a fitted effect of over 50% in size
#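 Fission yeast strain RE007, carrying one chromosomally integrated HIV-1 vpr copy, was seeded at OD 0.01 in PMG+AL medium with 23 nL pinned compound. After 24 h at 30 °C and 99% humidity, viability was read by BacTiter-Glo luminescence.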
# HCV inh – HCV inhibition. Potency, µM (top dose mostly 41.8 µM), most hits filed as inhibitors. 3.4% of 340,000 active. Huh7.5.1 HCVcc-Cre infection, luciferase reporter, 44 h
#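 A cell-based infection assay in which seeded cells (1,000 per well) receive test compound after 4 h, are inoculated with HCVcc-Cre at approximately 0.5 moi, and are incubated 44 h before luminescence detection.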
# MARV entry inh – blocks Marburg virus binding to or entry into cells | Marburg virus pseudotyped entry inhibition, cell reporter | 1.8% of 300,000 active | Potency, µM (titrated, usually from 37.8 µM), most hits filed as inhibitors; calls by dose curve; tested in HEK293 cells
# LASV entry inh – Lassa virus entry inhibition | Lassa virus pseudotype entry inhibition, cell reporter | Potency, µM (titrated, usually from 37.9 µM), most hits filed as inhibitors | 1.2% of 300,000 active | AID 540256; calls by dose curve; tested in HEK293 cells; further: nearly all actives have a fitted effect of over 50% in size
# FMDV antiviral – blocks foot and mouth disease virus; 1.2% of 410,000 active; Potency, µM (top dose mostly 57.9 µM), actives largely listed as inhibitors; FMDV antiviral cell-based qHTS; calls by dose curve; tested in HEK293T cells; further: read-out not given here; nearly all actives have a fitted effect of over 45% in size
# A number is an active result; - = inactive; ? = inconclusive; . = no result given; ! = repeats disagree. Unless noted, the call rests on the fitted dose curve; in most records, active means well fitted curve in the direction sought with a large enough effect; inconclusive means small, poorly fitted or top-dose-only effect, or another doubt; inactive means no such curve, though single readings can be large; an effect the other way counts as inactive or inconclusive.
SMILES,Sm TGR block,RE007 growth inh,HCV inh,MARV entry inh,LASV entry inh,FMDV antiviral
Cc1ccc(NC(=O)CCCc2nnc3n(C)c(=O)c4sccc4n23)cc1C,-,.,.,.,-,-
c1ccc2c(c1)[nH]c1c(N3CCSCC3)ncnc12,-,-,12.6µM,-,-,22.4µM
COc1cc2c(cc1OC)C(c1ccc(N)cc1)=NNC(=O)C2,.,.,.,.,.,-
CC(C)NC(=O)N1CCCC2(CCN(C(=O)c3ccncc3)CC2)C1,.,.,.,.,.,-
CCC1(CC)NC(=O)N(CC(=O)NC(=O)NCc2ccccc2)C1=O,22µM,-,-,-,-,-
Cc1[nH]c(C(=O)O)c(C)c1C(=O)OC(C)C,?,-,-,-,-,-
COC(=O)[C@@H]1CCCN1Cc1ccc2c(c1)CN(Cc1cccn1-c1ccccn1)CCO2,.,.,.,.,.,-
COc1cc(OC)cc(-c2cc3ccc(OC)cc3cn2)c1,-,39.8µM,?,.,.,-
Cc1cccc(C(=O)NCC(c2cccs2)S(=O)(=O)c2cccs2)c1 (centres undefined),?,.,.,.,-,-
CC(=O)NC(C)C(=O)OCC(=O)Nc1ccc(Br)cc1 (centres undefined),-,-,-,-,-,-
CCOc1ccc(-c2nc(N)ncc2-c2ccc(OC)cc2)c(O)c1,-,-,?,?,-,-
COc1ccc2ccccc2c1/C=N/N1C(=O)CSC1=S,-,-,?,-,?,-
CCOC(=O)c1ccccc1NC(=O)CN1CCC(n2nnc3cc(C(F)(F)F)ccc32)CC1,-,-,-,-,-,?
O=C(CNC(=O)c1cccc(Br)c1)N/N=C/c1ccc[nH]1,-,-,3.2µM,6.3µM,?,-
CCN1C(=O)/C(=C\C=C2/C=CC=CN2CC)SC1=S,?,?,-,-,-,-
COC(=O)c1cc(NC(=O)c2cc(-c3ccccc3Cl)oc2C(F)(F)F)ccc1N1CCOCC1,-,-,16µM,.,.,-
Cc1ccc(SC(CC(=O)c2ccc(F)cc2)C(=O)O)cc1 (centres undefined),0.5µM,?,-,?,?,?
O=C1CC(c2ccccc2)CC(=O)C1CS(=O)(=O)c1ccccc1 (centres undefined),0.71µM,-,-,-,-,-
Cc1ccc(-c2nnn(CC(=O)N(CC(=O)NCc3ccccc3)c3cccc(C)c3C)n2)o1,22µM,-,?,?,-,-
CCc1ccc(C(=O)CN(C#N)c2nc(C)cc(C)n2)cc1,-,-,?,11µM,?,-
CC(=O)c1cccc(NC(=S)NC2CCCCC2)c1,-,-,?,?,-,-
CCCN(CCC)C(=O)Cn1c(=O)n(-c2cccc(C)c2)c(=O)c2c1c1cc(OC)ccc1n2C,-,.,.,-,-,-
COC(=O)c1cccnc1-n1c(=O)c2cccnc2n(CC(=O)Nc2cccc(C(F)(F)F)c2)c1=O,-,.,.,-,-,-
O=C1C=CC(=O)N1c1ccc2c(c1)C(NC(=O)C(F)(F)F)c1ccccc1-2 (centres undefined),.,40µM,?,-,-,?
O=C(O)c1ccc(-c2ccc(Cl)cc2Cl)o1,-,-,-,-,?,-
SMILES,Sm TGR block,RE007 growth inh,HCV inh,MARV entry inh,LASV entry inh,FMDV antiviral
Cc1ccc([N+](=O)[O-])cc1NC(=S)NC(=O)C(C)(C)C,44.7µM,-,?,-,-,.
COc1ccc(-c2noc(-c3ccccc3Cl)n2)cc1OC,-,-,10µM,-,-,.
O=C(Nc1cccc(C(F)(F)F)c1)Nc1nnc([C@H]2C[C@H](O)[C@@H](CO)O2)s1,.,-,.,.,.,-
CCCC(C)C(=O)OCC(=O)Nc1ccc(Br)cc1 (centres undefined),45µM,.,.,.,.,.
O=C(CN1C(=O)c2cccnc2Oc2ccc(Cl)cc21)N1CCCCCC1,-,-,-,-,-,-
CCNc1nc(NCC)n2c(SC(C(=O)Nc3cc(C)ccc3C)c3ccccc3)nnc2n1 (centres undefined),-,-,?,-,-,?
CCN(CC(=O)Nc1cc(Cl)ccc1C)c1ncnc2sc(C)c(C)c12,-,-,25µM,?,-,-
COc1ccc(CC(=O)Nc2nc(C)cs2)cc1,-,-,-,?,-,-
Cc1cc(C)nc(N(C#N)CN2C(=O)c3ccccc3S2(=O)=O)n1,-,-,-,-,-,40µM
CCCn1nc(NC(=O)c2ccco2)c2cc3ccccc3nc21,45µM,-,35µM,?,?,?
CCc1ccccc1NC(=O)CN1CCN(C(=O)CNC(=O)Cc2cccc3ccccc23)CC1,-,-,11µM,.,.,?
COc1cccc(-n2c(=O)c3c4c(sc3n(Cc3ccc(C)cc3)c2=O)CCCC4)c1,-,.,.,-,-,?
CC(C)(CNC(=O)c1cnn(-c2nccc(-c3ccccc3F)n2)c1C1CC1)N1CCOCC1,.,.,.,.,.,-
Cc1ccc(CNC(=O)CCCCCn2c(=O)[nH]c3ccccc3c2=O)cc1,-,.,.,.,?,-
O=C(CSc1ccc(-c2ccco2)nn1)c1ccccc1,8.9µM,-,-,-,-,-
O=C1/C(=C/c2cccnc2)CCC/C1=C\c1cccnc1,40µM,?,?,?,7.1µM,?
COc1cc(NC(=O)Cn2ncc(Cl)c(Cl)c2=O)c(C)cc1[N+](=O)[O-],40µM,-,?,7.1µM,?,13µM
CC(C)n1cc(/C=N/NC(=O)COc2cccc3cccnc23)c2ccccc21,-,-,?,10µM,?,?
Fc1ccccc1-c1cc2ncccc2cn1,31.6µM,-,-,.,.,-
Cc1ccc2c(c1)S/C(=C/c1ccc[n+](CCO)c1)N2C,-,?,1.6µM,?,.,?
Cc1ccc2[nH]c(C(=O)NCc3nc(-c4cccc(NC(=O)c5cc(C)oc5C)c4)oc3C)cc2c1,.,.,.,.,.,-
O=C(COC(=O)C1=Cc2ccccc2OC1)NCc1ccccc1,-,-,-,-,-,-
Cn1c(O)c(/C=C2\C=Nc3ccc(Br)cc32)c(=O)n(C)c1=O,-,-,-,-,-,-
COc1ccccc1NS(=O)(=O)c1cc(NC(=O)c2sccc2C)ccc1N1CCCC1,.,-,-,?,-,-
Cc1ccc2[nH]c3c(N4CCc5ccccc5C4)ncnc3c2c1,-,-,3.55µM,6.31µM,?,?
Cc1ccc(-c2nc3c(c(SCC(=O)N4CCCCC4)n2)Cc2cc(C)ccc2O3)cc1,-,.,.,-,-,-
CCN(CC)C1CCN(C(=O)c2cnn(-c3ncc4c(n3)-c3ccccc3CCC4)c2COC)C1 (centres undefined),.,.,.,.,.,-
COc1ccccc1N1CCN(CCCNC(=O)c2cnn(-c3ccccc3)c2C2CCN(C(=O)OC(C)(C)C)CC2)CC1,-,.,.,.,?,-
